Several values for one entry are separate records, joined by “and”; a condition that tells them apart may be missing. Identical values can stand only once. Records with an inconclusive call do not appear. Some structures have more than one record in an assay (separate samples or runs), and their calls can disagree. Activity calls are given as the source filed them. The calls were made as follows: active = hit-call score of the fitted dose curve at least 0.9, where 1 is the maximum; inconclusive = response in the unintended direction; inactive = score below 0.9.

The target in this test is chicken Estrogen Receptor (ERa), ESR1 (gene 396099) (UniProt P06212). Briefly: ATG_chERa_XSP2: Attagene TRANS-FACTORIAL Multi-Species (XSP2) HepG2 Assay for chicken Estrogen Receptor (ERa) (AID 2283817).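 Also: actives raise reporter signal above DMSO so AC50 reflects ER activation.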 The procedure, abridged: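 Exogenous chicken ERa-Gal4 chimera activity was assessed in transfected human liver HepG2 cells after 24 h of treatment. Induced reporter mRNA was quantified fluorescently by capillary electrophoresis, with DMSO as baseline.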
Sequence of chicken Estrogen Receptor (ERa), ESR1 (gene 396099) (P06212 whole entry, looked up, the tested form may be a part): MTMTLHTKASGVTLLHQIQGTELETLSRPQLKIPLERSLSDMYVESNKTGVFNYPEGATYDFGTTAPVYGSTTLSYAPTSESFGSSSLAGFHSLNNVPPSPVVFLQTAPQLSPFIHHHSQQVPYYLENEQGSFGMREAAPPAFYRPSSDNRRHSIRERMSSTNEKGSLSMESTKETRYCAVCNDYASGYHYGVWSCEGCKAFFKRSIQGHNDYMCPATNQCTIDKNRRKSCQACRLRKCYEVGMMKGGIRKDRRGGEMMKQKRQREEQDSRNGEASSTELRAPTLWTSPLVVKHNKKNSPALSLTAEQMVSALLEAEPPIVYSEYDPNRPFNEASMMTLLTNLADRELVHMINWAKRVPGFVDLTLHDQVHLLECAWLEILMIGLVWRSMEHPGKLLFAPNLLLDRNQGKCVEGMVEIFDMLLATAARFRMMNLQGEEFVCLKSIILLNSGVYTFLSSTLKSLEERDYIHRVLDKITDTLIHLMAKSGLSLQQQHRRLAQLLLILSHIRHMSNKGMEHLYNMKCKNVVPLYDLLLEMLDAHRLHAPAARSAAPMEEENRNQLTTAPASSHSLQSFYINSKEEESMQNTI
`CC(=O)S[C@@H]1CC2=CC(=O)CC[C@]2(C)[C@H]2CC[C@@]3(C)[C@@H](CC[C@@]34CCC(=O)O4)[C@H]12`: the compound was called inactive.

In the case of `CCCCC(CC)CN1C(=O)C2C3C=CC(C3)C2C1=O` (stereo not given), the call was inactive.

As for `CC1(C)C(C=C(Cl)Cl)C1C(=O)OCc1cccc(Oc2ccccc2)c1` (stereo not given), the AC50 is 4.5 µM (active).

Turning to `C=CCOC(Cn1ccnc1)c1ccc(Cl)cc1Cl` (stereo not given), the outcome was inactive.

Take `CCN(Cc1c(F)cccc1Cl)c1c([N+](=O)[O-])cc(C(F)(F)F)cc1[N+](=O)[O-]`: the AC50 is 2.59 µM (active) and 795 nM (active).

As for `CC(C)CCCCCCc1ccc(O)cc1`, the AC50 was 0.829 µM (active).

As to `CSC(=O)c1cccc2nnsc12`, the compound was called inactive.

For the compound `CCCCC(CC)COC(=O)c1ccccc1C(=O)O` (stereo not given), the concentration at half-maximal activity (AC50) is 27.2 µM (active).

Regarding `C#C[C@]1(O)CC[C@H]2[C@@H]3CCC4=CC(=O)CC[C@@H]4[C@H]3CC[C@@]21CC`, the result was inactive.

Regarding `CN(C)C(=O)Nc1ccc(Cl)c(Cl)c1`, the AC50 is 32.9 µM (active) and 10.6 µM (active).

For `CC(C)(c1ccc(O)cc1)c1ccc(O)cc1`, the AC50 is 0.501 µM (active).

Turning to `Oc1ccc(C(c2ccc(O)cc2)C(Cl)(Cl)Cl)cc1`, the AC50 was 0.11 µM (active).

`N[C@@H](Cc1cc(I)c(Oc2ccc(O)c(I)c2)c(I)c1)C(=O)O`: the AC50 is 4.3 µM (active) and the result was inactive.

As for `O=C(c1ccc(O)cc1O)c1ccc(O)cc1O`, the half-maximal activity concentration (AC50) is 2.81 µM (active).

Usually AC50 stands for the concentration at which the activity in the assay is half-maximal.
